# In the library only some 7.3% were active in any assay of this set; here they are far more common.
# IP6K1 inh: inhibitors of human IP6K1; IP6K1 kinase, ADP-Glo luminescence, 2 h; hits give low values; 140,000 compounds, 0.81% hits; activity change, % (series mostly up to about 58 µM); in the data active means activity change below about -25%
#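 ADP-Glo luminescence measures ADP made by human IP6K1 during a 2 h RT reaction with ATP/IP6 (mix at 1.3 mM/130 uM); top library doses 57.5 and 19.1 uM final.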
# SNCA expr inh: inhibitors of alpha-synuclein (SNCA) gene expression. HEK-293 SNCA-luciferase knock-in, luminescence, 24 h. Potency, µM (series often up to 57.2 µM), for inactives: at the highest dose activity change, negative = inhibition, actives largely listed as inhibitors. 140,000 compounds, 0.17% hits. AID 1671194;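 further: potency means the concentration at half of the fitted maximal effect; plate controls were DMSO cells for no effect and cell-free wells for full effect; nearly all actives have a fitted effect of over 45% in size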
# FLuc inh: blocks purified firefly luciferase enzyme activity | P08659 | purified P. pyralis luciferase, luminescence, biochemical | Potency, µM (doses to about 115 µM), usual class: inhibitors | 76,000 compounds, 2.5% hits; further: potency means the concentration at half of the fitted maximal effect; nearly all actives have a fitted effect of over 65% in size
# Target sequence (P08659 whole entry, looked up): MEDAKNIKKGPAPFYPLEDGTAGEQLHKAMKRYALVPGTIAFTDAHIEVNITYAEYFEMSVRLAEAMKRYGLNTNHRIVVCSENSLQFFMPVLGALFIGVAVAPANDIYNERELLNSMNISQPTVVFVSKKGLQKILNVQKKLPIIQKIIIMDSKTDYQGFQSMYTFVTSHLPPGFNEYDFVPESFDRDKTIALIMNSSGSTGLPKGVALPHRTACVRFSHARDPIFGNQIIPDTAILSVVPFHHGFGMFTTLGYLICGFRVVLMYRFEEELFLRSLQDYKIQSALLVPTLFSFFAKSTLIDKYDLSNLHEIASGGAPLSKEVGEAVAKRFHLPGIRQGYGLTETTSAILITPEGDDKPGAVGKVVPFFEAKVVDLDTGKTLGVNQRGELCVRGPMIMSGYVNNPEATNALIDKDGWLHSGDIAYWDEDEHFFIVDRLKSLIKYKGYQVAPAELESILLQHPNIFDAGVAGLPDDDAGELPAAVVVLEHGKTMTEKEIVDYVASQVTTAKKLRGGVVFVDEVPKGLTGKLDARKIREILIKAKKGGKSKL
#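 Luminescence read by CCD imaging after purified firefly luciferase (10nM final) was added to substrate buffer holding 10uM D-luciferin and 10uM ATP, pH 7.5, pre-dosed with compound.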
# HEK293 viab: counter-screen for SNCA expression inhibitors: cell viability. Potency, µM (top dose mostly 57.1 µM), inactives show at the top dose activity change, negative = cytotoxicity, most hits filed as cytotoxic. AID 1671193. 150,000 compounds, 0.12% hits. HEK-293-SNCA-luc viability, GF-AFC fluorescence, 24 h;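 further: potency means the concentration at half of the fitted maximal effect; 0% = DMSO-treated cells and -100% = medium-only wells without cells; nearly all actives have a fitted effect of over 30% in size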
#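 Cytotoxicity counterscreen: after 24 h compound treatment of genome-edited SNCA-luciferase HEK-293 cells, live-cell protease substrate GF-AFC read by fluorescence after 30 min; activity scaled between DMSO (0%) and medium-only (-100%), curves Hill-fitted.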
# 3T3 cytotox: kills NIH 3T3 cells; AID 1345082; 94,000 compounds, 4.3% hits; NIH 3T3 viability, CellTiter-Glo ATP luminescence, 48-72 h; Potency, µM (series often up to 96.7 µM), without a hit: at the highest dose activity change, negative = cytotoxicity, actives largely listed as inhibitors; further: potency means the concentration at half of the fitted maximal effect; nearly all actives have a fitted effect of over 55% in size
#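 Cytotoxicity is measured as loss of cellular ATP: NIH 3T3 cells (400/well) are exposed to compound for 48 or 72 hr at 37 °C, then CellTiter-Glo luminescence is imaged after 10 min at room temperature.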
# HEK293 tox: HEK 293 cell cytotoxicity | HEK 293 viability, ATP luminescence (CellTiter-Glo), 48-72 h | Potency, µM (highest dose often 115 µM), for inactives: at the highest dose activity change, negative = cytotoxicity, actives largely listed as inhibitors | 94,000 compounds, 6.6% hits | AID 1345083; further: potency means the concentration at half of the fitted maximal effect; nearly all actives have a fitted effect of over 60% in size
#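 HEK 293 cells seeded at 250 cells/well were exposed to compound for 48 or 72 hr at 37 degree Celsius. Viability taken as ATP content by CellTiter-Glo luminescence.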
# IP6K1 inh cnf: confirmation of human IP6K1 inhibitors. shares compounds with IP6K1 inh. recombinant IP6K1 kinase, ADP-Glo luminescence, 2 h. Potency, µM (top dose mostly 49 µM), inactives show at the top dose activity change, negative = inhibition, usual class: inhibitors. 1,200 compounds, 13% hits; further: potency means the concentration at half of the fitted maximal effect; nearly all actives have a fitted effect of over 65% in size
# Starred values were filed as active, the others as inactive; i = inactive; ? = inconclusive; · = not tested or not shown; [ ] = another dose, or the depositor's remark. Unless noted, the call rests on the fitted dose curve; in most records, active means well fitted curve in the direction sought with a large enough effect; inconclusive means small, poorly fitted or top-dose-only effect, or another doubt; inactive means no such curve, though single readings can be large; an effect the other way counts as inactive or inconclusive. Unless noted, on the % scale 0 is the no-effect control and ±100 the full control effect.
SMILES,IP6K1 inh,SNCA expr inh,FLuc inh,HEK293 viab,3T3 cytotox,HEK293 tox,IP6K1 inh cnf
CCOc1ccc(CNC(=O)C2CCCN(c3nn4cc(-c5ccc(OC)cc5)nc4s3)C2)cc1 (centres undefined),-37*,80%,·,-9%,·,·,?
CCC(=O)Nc1ccc(OCC(=O)NCc2ccccc2OC(C)CC)cc1 (centres undefined),-7,-30%,i,4%,-5%,?,·
CC(C)c1cc(C(C)C)c(CC(=O)NS(=O)(=O)Oc2c(C(C)C)cccc2C(C)C)c(C(C)C)c1,-32*,23%,·,-28%,·,·,?
COc1ccc(CN2C[C@@H]3[C@H](C2)N(CC2CCOCC2)C(=O)C(C)(C)[S+]3(=O)[O-])cc1O,14,0%,i,-13%,?,i,·
CN(C)c1ccc(CN2CCC3(CC2)CC(=O)c2ccccc2O3)cc1,8,25%,i,-9%,-6%,-7%,·
COc1ccc(Cl)cc1NC(=O)Cn1ncc2c3ccccc3n(Cc3ccccc3)c2c1=O,-27*,11%,·,2%,·,·,-2%
O=C(O)c1ccc(-c2ncc3cnc(-c4cccc(F)c4)cn23)cc1,-30*,-10%[87.6 µM],i,4%[87.6 µM],?,i,?
O=C(Nc1ncc([N+](=O)[O-])s1)c1ccccc1O,-31*,·,·,?,·,·,?
O=C1N(c2cccc(F)c2)C(c2ccccc2)C12CCN(Cc1cccc(F)c1O)CC2 (centres undefined),-4,-19%,·,-14%,-38%,?,·
COc1ccc(C2(C(=O)N3CCCC(c4nc(-c5ccccc5)no4)CCNC(=O)CC3)CC2)cc1 (centres undefined),24,-2%,i,-10%,?,?,·
CCOc1ccc2c(n1)CCN(C(=O)Cc1c[nH]c3ccccc13)C2,-26*,1%,i,6%[12.5 µM],-29%,?,-26%
Cc1ccccc1Cn1cc(-c2ccncc2)cc1C(=O)N1CCN(c2ccccc2)CC1,-9,?,i,-14%,?,?,·
CC(C)NC(=O)N1CC(CNC(=O)C2CC2)C2(CCCCC2)C1 (centres undefined),4,-3%,·,0%,-21%,-5%,·
Cc1ccccc1S(=O)(=O)N1CCC(n2cnnc2-c2ccccc2)CC1,5,-15%,i,2%,-18%,-1%,·
Cc1nn(-c2ccccc2)c2c1C(C1CC1)N(C1CCN(C(=O)C3CCCC3)C1)C2=O (centres undefined),7,·,·,·,?,?,·
COc1cc(OC)cc(C(=O)Nc2cc(-c3nc4ccccc4[nH]3)ccc2C)c1,-25*,-9%,·,?,·,·,14%
CN1CCCCCC(O)c2cc(C(=O)NCCC3=CCCCC3)ccc21 (centres undefined),6,62%,?,-4%,?,?,·
Cc1cnc(Nc2cccc(CN3CCOCC3)c2)nc1Nc1cccc(S(=O)(=O)NC(C)(C)C)c1,-9,-9%,·,-14%,·,·,3%
CCN1/C(=C/C=C/c2sc3ccccc3[n+]2CC)Sc2ccccc21,-36*,-76%[17 µM],·,0%[12.5 µM],·,·,?
O=C(Cc1ccc(F)cc1)NC1CCN(c2ccc3nnc(C4CC4)n3n2)C1 (centres undefined),2,·,·,·,-28%,-11%,·
CNC(=O)[C@H]1C[C@]2(CCCCN(CCO)C2=O)N(C(=O)Cc2ccc(OC)cc2)[C@H]1c1ccco1,-6,·,·,·,?,-14%,·
Cc1ccccc1C(=O)Nc1cccc(-c2nc3cccnc3s2)c1,-29*,15%,·,-12%,·,·,?
COc1ccc(-c2cn3c(n2)sc2cc(C(=O)NCCCN4CCCCCC4)ccc23)cc1,-62*,46%,·,-26%,·,·,-4%

# Compound activity (PubChem BioAssay)
